PubChem BioAssay AID1159607 (Small Molecule Screening Facility, UW Madison, 2016)
The campaign covered roughly 70,000 compounds. About 400 (0.57%) were called active. Cut-off read from the data, not from the text of the source: active = FP signal below about 40; inactive = the rest. The full list was thinned out, with actives kept by preference.

What follows are compounds tested on RMI core complex (RMI1/RMI2) binding to FANCM MM2 peptide, human (assay: disruptors of RMI1/RMI2 association with MM2 peptide – biochemical, fluorescence polarization, human, primary screen (AID 1159607)). Settings: RMI core complex with F-MM2 peptide, at 33 µM, active compounds read low.

Compound	FP signal (polarization)
O=C(/C=C/c1cccs1)Nc1nnc(-c2cc3ccccc3o2)o1	56 (inactive)
COc1ccc(-c2cc(=O)n(CC(=O)N3CCN(c4ccccc4OC)CC3)cn2)cc1	65 (inactive)
CC(=O)c1cccc(NC(=O)CSc2cc(C)c3ccccc3n2)c1	77 (inactive)
Cc1cc(C)c2nc(N(CCN(C)C)C(=O)/C=C/c3cccs3)sc2c1	92 (inactive)
Cc1nc2c(=S)[nH]nc(-c3ccccc3)c2s1	68 (inactive)
COc1cccn(Cc2n[nH]c(=S)n2C)c1=O	59 (inactive)
COC(=O)c1cc(OC)c(OC)cc1NC(=O)C1Cc2ccccc2C(=O)O1 (stereo not given)	56 (inactive)
CCOc1ccc(-c2noc(-c3cc(-c4cc(C)ccc4C)n[nH]3)n2)cc1OC	95 (inactive)
COC(=O)c1cccn1-c1ccc(F)cc1	56 (inactive)
CCCOc1ccc(Cn2c3ccccc3c3nc4ccccc4nc32)cc1	60 (inactive)
Cc1cccnc1N=Cc1cc(Cl)cc(Cl)c1O	29 (active)
N#CC(C#N)=C1SCN(c2cccc(Cl)c2)CS1	-20 (active)
O=C(NCCC1=CCCCC1)C(=O)NCC(c1ccco1)N1CCOCC1 (stereo not given)	57 (inactive)
NC(=O)c1c(NC(=O)CCSc2ccc(Cl)cc2)sc2c1CCCCC2	102 (inactive)
O=C(CN1C(=O)c2ccccc2C1=O)Nc1nnc(-c2ccco2)o1	63 (inactive)
COc1ccc(-c2csc3c(=O)n(Cc4cc(=O)n5ccccc5n4)cnc23)cc1OC	-23 (active)
COC(CC(=O)O)c1nc2ccccc2s1 (stereo not given)	59 (inactive)
COc1ccc2nc(-c3ccc(F)c(NC(=O)c4ccccc4C(F)(F)F)c3)cn2n1	87 (inactive)
CC(C)CCN1C(=O)C(C)(C)COc2ccc(NC(=O)Cc3ccc(F)cc3)cc21	77 (inactive)
O=C(Nc1ccc(OC(F)(F)F)cc1)c1cnc2sccn2c1=O	64 (inactive)

Compound	FP signal (polarization)
Cc1cc(C)c2nc(N(CCn3cccn3)C(=O)c3cc4ccccc4o3)sc2c1	66 (inactive)
CCOC(=O)c1sc(NC(=O)c2ccc(-c3ccccc3)cc2)nc1-c1ccccc1	57 (inactive)
O=S(=O)(c1cccnc1)N1CCN(c2ccc(-c3cccs3)nn2)CC1	69 (inactive)
CC(C)Oc1ccc(C(=O)NCC(c2ccsc2)N2CCCCCC2)cc1 (stereo not given)	75 (inactive)
CSc1cccc(NC(=O)C(=O)NCCc2ccccc2)c1	65 (inactive)
COc1ccc(-c2nnc(NC(=O)c3cc(Cl)sc3Cl)o2)c(OC)c1	62 (inactive)
COc1ccc(CCS(=O)(=O)Nc2ccc3c(c2)N(C)C(=O)C(C)(C)CO3)cc1	67 (inactive)
COc1ccc(C)c2sc(N(Cc3cccnc3)C(=O)/C=C/c3ccccc3)nc12	55 (inactive)
O=C(Nc1cc(F)ccc1F)N1CCN(c2ccc(-c3ccc4c(c3)OCO4)nn2)CC1	123 (inactive)
O=C(CC1CCCCN1S(=O)(=O)c1ccc(F)cc1)NCc1ccc2c(c1)OCO2 (stereo not given)	68 (inactive)
COc1ccc(-c2nc(NC(=O)c3cccc(NS(=O)(=O)c4ccccc4)c3)sc2C)cc1	52 (inactive)
Cc1ccnc(NS(=O)(=O)c2ccc(NC(=O)c3ccc([N+](=O)[O-])o3)cc2)n1	61 (inactive)
Cc1cccc(NC(=O)Nc2ccc(Nc3ccc(-n4cccn4)nn3)cc2)c1C	85 (inactive)
O=C(O)/C=C/C(=O)Nc1ccc(Oc2ccc(Cl)cc2)cc1	53 (inactive)
CCOC(=O)N1CCN(C(=O)COc2coc(CN3CCc4ccccc43)cc2=O)CC1	57 (inactive)
COc1ccc(Cl)c2sc(NC(=O)C3CCCN(S(C)(=O)=O)C3)nc12 (stereo not given)	63 (inactive)
COc1ccc(N)cc1N1CCCCC1=O	62 (inactive)
O=C(Cn1cnc(-c2ccc(F)cc2)cc1=O)N1CCN(c2cccc(Cl)c2)CC1	70 (inactive)
CCc1nnc(NC(=O)CSc2ccc3nc(-c4ccccc4)cn3n2)s1	55 (inactive)
CCOC(=O)c1nn(-c2ccccc2C)c(=O)cc1NCCC(c1ccccc1)c1ccccc1	54 (inactive)

Compound	FP signal (polarization)
CCCCOc1ccccc1-c1cc2c(SCC(=O)Nc3ccc(NC(C)=O)cc3)nccn2n1	70 (inactive)
Cc1ccc(S(=O)(=O)NCCCCCC(=O)Nc2ccncc2)cc1	56 (inactive)
CCOc1ccc(S(=O)(=O)Nc2ccc3c(c2)CN(C(=O)C2CC2)CC3)cc1F	66 (inactive)
C=CCn1c(SCCC(=O)Nc2scc(-c3ccc(Cl)cc3)c2C(=O)OCC)nc2sc3c(c2c1=O)CCC(C)C3 (stereo not given)	84 (inactive)
C=CCn1c(SCC(=O)c2ccc3c(c2)OCO3)nc2scc(-c3ccco3)c2c1=O	120 (inactive)
O=C1NC(=O)c2cc(S(=O)(=O)N(CCO)CCO)cc3cccc1c23	56 (inactive)
CC1(C)Cc2cccc(OCc3ccc(C(=O)NCCN4CCOCC4)cc3)c2O1	54 (inactive)
COc1ccccc1CCNC(=O)C(=O)NC1CCCCCC1	51 (inactive)
CCOC(=O)c1ccc2nc(NC(=O)/C=C/c3ccccc3Cl)sc2c1	62 (inactive)
Oc1ccc(Br)cc1C=Nc1ccccn1	41 (inactive)
Nc1cc(-c2ccccc2)no1	63 (inactive)
Cc1ccc(C)c(NC(=O)CCS(=O)(=O)c2ccccc2)c1	70 (inactive)
CN1C(=O)c2ccc(NC(=O)c3ccn(C)n3)cc2C1=O	71 (inactive)
COc1ccc(CC(=O)Nc2ccc(SCC(=O)N3CCCC3)nn2)cc1OC	61 (inactive)
CC(C)(C)c1cc(NC(=O)CSc2nnc3ccccn23)cc(C(C)(C)C)c1	59 (inactive)
Cc1ccc(NC(=O)C(=O)Nc2cc(F)ccc2F)cc1N1CCCC1=O	54 (inactive)
CN1C(=O)C(C)(C)COc2ccc(NC(=O)c3ccc(Br)cc3)cc21	68 (inactive)
CC1CCCCC1NC(=O)C(=O)c1cn(CC(=O)N2CCCCC2)c2ccccc12 (stereo not given)	56 (inactive)
CC(=O)c1ccc(NC(=O)CSc2nc(C(F)(F)F)cc(=O)[nH]2)cc1	54 (inactive)
Cc1c(NC(=S)Nc2ccc3c(c2)OCO3)c(=O)n(-c2ccccc2)n1C	59 (inactive)
